Cell proliferation data for 32 compounds are collected here from the supplement of paper PMC9337992.

Molecules are shown by their SMILES. ± gives the standard deviation of the averaged measurements.

The assay relates to MDAMB468. In words: cell proliferation (confluence) relative to DMSO control; higher = less growth inhibition. The following applies: 5 uM; 6 d. Here is the method: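 Epigenetic chemical probe screen: 15 TNBC cell lines, 500 cells per well in 384-well plates, treated with 5 uM of each of 36 SGC probes for 6 d. Confluency was imaged by IncuCyte ZOOM and normalised to DMSO control wells. Four replicate wells per compound.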
For the compound `Clc1cc2c(NC3CCCC3)nnc(-c3ccncc3)c2cc1Cl`, the cell proliferation stood at 56.9 ± 7.9%.

Regarding `Cc1nnc2c3ccccc3c(N[C@@H](C)[C@H](c3ccccc3)N(C)C)nn12` [L-moses], the cell proliferation is 41 ± 3.8%.

The compound `O=C(c1ccc(C(=O)N2CCC(N3CCCC3)CC2)c(Nc2ccccc2)c1)N1CCC(N2CCCC2)CC1` had a cell proliferation of 74.9 ± 8.6%.

With `O=C(/C=C/N1C[C@H]2C[C@@H]1CN2c1ccccn1)c1ccccc1O`, the cell proliferation came to 75.6 ± 6.1%.

`CCCc1cc(C)[nH]c(=O)c1CNC(=O)c1cc(-c2ccc(N3CCN(C(C)C)CC3)nc2)cc2c1cnn2C(C)C` gave a cell proliferation of 13.3 ± 14%.

Compound `CCCOc1ccn2c(C(C)=O)cc(-c3ccccc3S(C)(=O)=O)c2c1` registered a cell proliferation of 66 ± 5.1%.

`CCCc1cc(C)[nH]c(=O)c1CNC(=O)c1cc(-c2ccnc(N3CCN(C)CC3)c2)cc2c1cnn2C(C)C`: the cell proliferation worked out at 67.7 ± 12%.

The compound `COc1cc2c(cc1OCCCN1CCCC1)N=C(N)C21CCC1` registered a cell proliferation of 71.6 ± 11%.

For the compound `CCC(=O)N1CCOc2c(cc(-c3ccc(OC)c(OC)c3)cc2OC[C@H]2CCCN(C)C2)C1`, the cell proliferation turned out to be 37.1 ± 9%.

For the compound `CC(C)Oc1ccc(-c2c[nH]cc2CN(C)CCO)cc1`, the cell proliferation stood at 37 ± 7.3%.

The compound `COc1cc(C#N)ccc1S(=O)(=O)Nc1ccc2c(c1)cc(C)c(=O)n2C` gave a cell proliferation of 40.4 ± 6.3%.

`Cn1cc(CCn2cnc(-c3cnn(C)c3)c2-c2ccc(C#N)cc2)cn1` gave a cell proliferation of 55.5 ± 13%.

In turn, `COc1ccccc1S(=O)(=O)Nc1ccc2c(c1)CN(C)C(=O)N2` yielded a cell proliferation of 23.2 ± 2.7%.

On to `CC(C)N(CCCNC(=O)Nc1ccc(C(C)(C)C)cc1)C[C@H]1O[C@@H](n2cc(Br)c3c(N)ncnc32)[C@H](O)[C@@H]1O`, for which the cell proliferation is 54.2 ± 14%.

`COc1ccccc1C(=O)Nc1cc2c(cc1N1CCCC1)n(C)c(=O)n2C`: the cell proliferation was determined as 39.3 ± 3.8%.

The compound `CNCCN1CCC(OCc2ccccc2)CC1` displayed a cell proliferation of 37.4 ± 6.8%.

In the case of `O=C(NC[C@H](O)CN1CCc2ccccc2C1)c1ccnc(NC2CCC2)c1`, the cell proliferation turned out to be 32 ± 1.8%.

Consider `CC(C)Oc1ccc(-c2c[nH]cc2CN(C)CCN)cc1`, for which the cell proliferation was found to be 19.3 ± 5.7%.

The compound `COc1cc(-c2cn(C)c(=O)c3cnccc23)c(OC)cc1CN(C)C` returned a cell proliferation of 53.6 ± 13%.

In the case of `CCn1cc(-c2cccc(C(F)(F)F)c2)c2sc(C(=N)NC3CCS(=O)(=O)CC3)cc2c1=O`, the cell proliferation came to 29.1 ± 4.8%.

In turn, `CCN(C(=O)CO)[C@H]1CN(/C(=N\C#N)Nc2cccc(OC(F)F)c2)N=C1c1ccc(Cl)c(Cl)c1` had a cell proliferation of 55.2 ± 6%.

Consider `Cc1cc(=O)n(C)c2cc(N3C(=O)CC[C@H](NS(=O)(=O)CC(C)C)[C@H]3c3ccc(Cl)cc3)ccc12`, for which the cell proliferation amounted to 59.3 ± 2.4%.

Regarding `COc1cc2c(NC3CCN(C(C)C)CC3)nc(C3CCCCC3)nc2cc1OCCCN1CCCC1`, the cell proliferation was determined as 67.2 ± 8%.

Compound `CCOC(=O)CCNc1cc(N2CCc3ccccc3CC2)nc(-c2ccccn2)n1` showed a cell proliferation of 9.55 ± 1.9%.

As for `O=C([C@@H](Cc1cccc(C(F)(F)F)c1)NS(=O)(=O)c1cc(F)c2c(c1)CCNC2)N1CCCC1`, the cell proliferation is 50.5 ± 25%.

Consider `CCCc1cc(C)n(C)c(=O)c1CN(C)C(=O)c1cc(-c2ccc(N3CCN(C(C)C)CC3)nc2)cc2c1cnn2C(C)C`, for which the cell proliferation turned out to be 70.4 ± 6.3%.

Take `CCOC(=O)CCNc1cc(N2CCc3ccccc3CC2)nc(-c2cccnc2)n1`: the cell proliferation stood at 71.9 ± 10%.

In the case of `O=C(NCC(=O)N1CCCC1)Nc1ccc2cnccc2c1`, the cell proliferation amounted to 40.6 ± 15%.

Turning to `COc1c(C)cc(NC(=O)c2nn(Cc3ccc(F)cc3)c3c2CN(C(=O)c2ccc[nH]2)C[C@]3(C)C(N)=O)cc1C`, the cell proliferation came to 35.5 ± 4.7%.

Compound `CC[C@H](C)n1cc(C)c2c(C(=O)NCc3c(C)cc(C)[nH]c3=O)cc(-c3ccc(N4CCNCC4)nc3)cc21` came in with a cell proliferation of 15.4 ± 9%.

In turn, `CN(C)[C@H]1CN(C2CCc3cccc(F)c32)C[C@@H]1c1ccc(N2CCN(S(C)(=O)=O)CC2)cc1` (some centres not stated) displayed a cell proliferation of 62.7 ± 4.4%.

Turning to `COc1ccc(CCc2nc3cc(-c4c(C)noc4C)ccc3n2C[C@H](C)N2CCOCC2)cc1Cl`, the cell proliferation was found to be 32.8 ± 4%.
